Here are results for 38 molecules from the supplement of paper PMC3842684.

The test system of the assay is P. falciparum NF54-pfs16-GFP early (I-III) stage gametocytes. The assay can be described thus: relative % inhibition of viable gametocyte number; higher = more gametocytocidal. Conditions: 0.5 µM; stage: early (I-III) gametocyte; incubation 72 h. Summed up:
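Magnet-isolated NF54 pfs16-GFP gametocytes at early (I/IIa, day 2) or late (day 8) stage were exposed to compound at 5 or 0.5 µM for 72 h at 37°C, 5% CO2, 5% O2, at 10% parasitaemia and 0.1% haematocrit. Elongated GFP objects with MitoTracker Red signal above cut-off were counted as viable by confocal imaging. Relative inhibition was normalised to in-plate vehicle and positive-control wells.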
For `COc1ccc(C2Sc3ccccc3N=C3C2=C(O)c2ccccc23)cc1` (stereo not drawn), the relative % inhibition is 6.74%.

Take `COc1ccccc1CNC(=O)C1c2ccccc2C(=O)N(CC(C)C)C1c1cccs1` (stereo not drawn): the relative % inhibition was -0.661%.

With `CCC(C)NCC(O)(c1ccc(Cl)cc1)c1ccc(Cl)cc1` (stereo not drawn), the relative % inhibition was 16.2%.

As for `CC(C)(C)c1ccc(C(=O)Nc2c3c(nn2-c2cccc(Cl)c2)CSC3)cc1`, the relative % inhibition was -12.5%.

As for `COc1ccc(-c2c(C)nn3c(N)c(C#N)cnc23)cc1OC`, the relative % inhibition was -24.1%.

With `COc1ccc(CCNC(=O)c2cc(S(=O)(=O)N3CC(C)CC(C)C3)ccc2Sc2ccc(F)cc2)cc1OC` (stereo not drawn), the relative % inhibition worked out at 10.1%.

For `COc1ccc(N2CCN(C(CNC(=O)CC(C)(C)C)c3ccc4c(c3)OCO4)CC2)cc1` (stereo not drawn), the relative % inhibition was found to be 31.4%.

`CCCCc1c(CCC)c(=N)c2ccccc2n1C`: the relative % inhibition was found to be 16.2%.

For the molecule `Cc1cc(Nc2cccc(F)c2)nc(NCc2ccccc2)n1`, the relative % inhibition came to 28.5%.

For `Cc1ccnc(NC(c2cccc(OCc3ccccc3)c2)c2ccc3cccnc3c2O)c1` (stereo not drawn), the relative % inhibition stood at 14.9%.

On to `CCN(CC)c1cc(C)c2cc(NC(=O)c3cccc(OC)c3)ccc2n1`, for which the relative % inhibition came out at 15.1%.

`CC(C)=CCN1CCC(C(=O)Nc2ccc(-c3nc4ccccc4[nH]3)cc2)CC1`: the relative % inhibition came out at 3.42%.

`Oc1c(CN2CCN(c3ccccc3F)CC2)cc(Br)c2cccnc12`: the relative % inhibition is 15.7%.

On to `COc1ccc2c(c1)OC(O)(C(F)(F)C(F)(F)F)CC2=O` (stereo not drawn), for which the relative % inhibition is -12.9%.

In the case of `COc1ccc(Nc2cc(C)nc(NCc3ccccc3)n2)cc1`, the relative % inhibition is -3.8%.

Consider `COc1cccc(Nc2nc(N)c3ccccc3n2)c1`, for which the relative % inhibition is -16.5%.

For the molecule `CCCCCn1c(=N)n(CC(O)COc2cccc(C)c2)c2ccccc21` (stereo not drawn), the relative % inhibition turned out to be 37.7%.

In the case of `CCOc1ccc2nc(C)cc(Nc3ccc(Br)cc3)c2c1`, the relative % inhibition came to 38.4%.

In the case of `Cc1cccc(N2C(=O)C3C(C2=O)C2(c4ccccc4)C(=O)C3(c3ccccc3)C(c3ccc4c(c3)OCO4)=C2c2ccc3c(c2)OCO3)c1` (stereo not drawn), the relative % inhibition is 56.2%.

Regarding `COc1ccccc1N1C(=N)SC(=Cc2ccc(OCc3ccccc3F)cc2)C1=O`, the relative % inhibition came out at 2.18%.

On to `Oc1c2c(nc3cc(-c4ccccc4)nn13)CCCC2`, for which the relative % inhibition is 3.76%.

For the molecule `CC(=O)Nc1nnc(SCc2c(C)cc(C(C)(C)C)cc2C)s1`, the relative % inhibition came to 13.5%.

Consider `CCOc1ccccc1CNC(=O)C1c2ccccc2C(=O)N(CC(C)C)C1c1cccs1` (stereo not drawn), for which the relative % inhibition was found to be 6.2%.

For `CCN(CC)CCn1c(=N)n(CC(O)c2ccc(Cl)c(Cl)c2)c2ccccc21` (stereo not drawn), the relative % inhibition came to 32.2%.

`CCN(CC)CCNc1ncnc2c1[nH]c1ccc(Cl)cc12`: the relative % inhibition amounted to 14.5%.

For the molecule `O=C(CSc1ccc2nnc(-c3cccc(F)c3)n2n1)Nc1ccc2c(c1)OCO2`, the relative % inhibition stood at 10.3%.

Take `Cc1cc(C)cc(Nc2cc(C)nc3nc(C(F)(F)F)nn23)c1`: the relative % inhibition was -6.02%.

As for `O=C(O)C1Cc2c([nH]c3ccccc23)C(c2ccc(Cl)cc2Cl)N1` (stereo not drawn), the relative % inhibition was -10.4%.

As for `O=C(Nc1ccc(Br)cc1)Nc1cccc(Cl)c1`, the relative % inhibition came to 20%.

As to `O=C1c2ccccc2-c2nnc(-c3ccc(Br)cc3)cc21`, the relative % inhibition was found to be 16.6%.

As for `COc1ccccc1N=C1C(=O)c2ccccc2C(O)=C1N1CCCCC1`, the relative % inhibition was 21.8%.

As for `CC(C)CCNCC(O)Cn1c2ccccc2c2ccccc21` (stereo not drawn), the relative % inhibition worked out at 23.7%.

With `CCCCCCC(O)(c1ccc(F)cc1)C(CN1CCOCC1)c1ccccc1` (stereo not drawn), the relative % inhibition was -0.0307%.

Turning to `CCOC(=O)C1=C(c2ccccc2)N=c2sc(=Cc3cc(C)n(-c4ccc(F)cc4)c3C)c(=O)n2C1c1cccc(OC)c1OC` (stereo not drawn), the relative % inhibition is 14.6%.

In the case of `CN(C)c1ccc(-c2nc3cc(N)ccc3[nH]2)cc1`, the relative % inhibition is -6.62%.

On to `CCCc1c(C)nc2ccccc2c1O`, for which the relative % inhibition was -8.06%.

With `CCN(CC)CCCNc1nc(-c2ccc(Cl)cc2)nc2ccccc12`, the relative % inhibition is 11.6%.

With `Cc1ccc(Nc2nc(-c3ccccn3)cs2)cc1`, the relative % inhibition is 69.6%.
